Screening data deposited in PubChem BioAssay by National Center for Advancing Translational Sciences (NCATS).
IMPase cell inh – qHTS Assay for Identifying the Cell-Membrane Permeable IMPase Inhibitors. Inositol monophosphatase 1 (Rattus norvegicus), P97697. CHO-M1 cells, IP1 accumulation, HTRF TR-FRET ratio. inhibition (IP1 accumulation), % at 46.1 µM. 120,000 tested, under 10 active; active = well fitted curve in the direction sought with a large enough effect in the signal ratio, not every such curve was filed as active; inconclusive = small, poorly fitted or top-dose-only effect, or a change in a side signal; inactive = no such curve, though single readings can be large or run the other way; the % refers to the signal ratio;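 note: cells stimulated with carbachol in lithium chloride buffer; plate controls were DMSO basal wells for no effect and reference inhibitor wells for full effect; higher means more IMPase inhibition seen as more IP1 and lower FRET ratio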
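Seeded CHO-M1 cells were dosed with compound at up to 46 uM, stimulated with carbachol for 30 min, then lysed in IP-One detection reagents. Higher IP1 lowers the TR-FRET signal.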
PNC inhibitor – High Content Assay for Compounds that inhibit the Assembly of the Perinucleolar Compartment; PC3M PTB-GFP, PNC prevalence imaging, 16 h; stronger effect = lower value; activity change (PNC), negative = inhibition, % at 10 µM; 140,000 compounds, 3.1% hits;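 active = readout at or below -70, meaning at least 70% loss of cells showing the perinucleolar compartment, a nuclear body marking cancer cells; inconclusive = readout between -30 and a set limit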;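 note: plate controls were DMSO wells for no effect and camptothecin positive control wells for full effect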
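Compounds are pinned in duplicate onto adhered PC3M cells stably expressing GFP-tagged PTB and incubated 16 h at 37 C. Cells are then fixed, nuclei stained with Hoechst, and PNC-positive cells counted.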
ALDH1A1 inh – qHTS Assay for Inhibitors of Aldehyde Dehydrogenase 1 (ALDH1A1) | Purified ALDH1A1, NADH fluorescence, propionaldehyde substrate | Potency, µM (top dose mostly 75.3 µM), inactives show at the highest dose activity, negative = inhibition, most hits filed as inhibitors | 220,000 compounds, 7.3% hits;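 note: potency is the fitted concentration of half-maximal effect; plate controls were no enzyme wells and a reference inhibitor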
ALOX12 inhib – qHTS Assay for Inhibitors of 12-hLO (12-human lipoxygenase); 150,000 compounds, 0.12% hits; AID 1452, 2008; Potency, µM (top dose mostly 57.1 µM), inactives show top-dose activity change, negative = inhibition, hits mostly inhibitors; purified 12-hLO, xylenol orange hydroperoxide absorbance; Polyunsaturated fatty acid lipoxygenase ALOX12 (Homo sapiens), P18054; active = well fitted curve in the direction sought with a large enough effect; inconclusive = small, poorly fitted or top-dose-only effect, or another doubt; inactive = no such curve, though single readings can be large; an effect the other way counts as inactive or inconclusive; note: potency is the fitted concentration of half-maximal effect; nearly all actives have a fitted effect of over 55% in size
Target sequence (P18054 whole entry, looked up): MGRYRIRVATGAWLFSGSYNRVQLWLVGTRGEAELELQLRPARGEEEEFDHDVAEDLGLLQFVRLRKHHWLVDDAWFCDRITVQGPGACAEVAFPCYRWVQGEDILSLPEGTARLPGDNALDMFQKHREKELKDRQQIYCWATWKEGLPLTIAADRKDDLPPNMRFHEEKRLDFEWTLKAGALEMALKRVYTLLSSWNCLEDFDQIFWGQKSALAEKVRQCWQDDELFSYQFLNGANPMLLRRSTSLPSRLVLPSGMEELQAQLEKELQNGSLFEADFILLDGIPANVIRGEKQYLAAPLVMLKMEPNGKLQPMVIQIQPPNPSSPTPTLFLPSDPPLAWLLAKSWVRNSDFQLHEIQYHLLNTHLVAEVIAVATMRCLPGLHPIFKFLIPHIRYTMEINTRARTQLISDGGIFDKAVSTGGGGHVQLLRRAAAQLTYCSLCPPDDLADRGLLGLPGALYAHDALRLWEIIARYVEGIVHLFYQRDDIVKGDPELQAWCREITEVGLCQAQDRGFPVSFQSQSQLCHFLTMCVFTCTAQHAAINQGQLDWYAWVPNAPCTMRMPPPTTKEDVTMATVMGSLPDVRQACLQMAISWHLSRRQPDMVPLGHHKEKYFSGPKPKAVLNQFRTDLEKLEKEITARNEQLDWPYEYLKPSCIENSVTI
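150 nM 12hLO, 25 mM Hepes pH 7.0 + 0.01% Triton X-100; cpd preinc 15 min RT; 40 uM arachidonic acid, 30 min RT; Fe-XO 30 min; A573/A405 ratio as read-out.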
IMPase Li inh – qHTS Assay for Identifying the Cell-Membrane Permeable IMPase Inhibitors: Potentiation with Lithium | CHO-M1 cells, IP1 TR-FRET (IP-One), carbachol + lithium | Potency, µM (series often up to 59.4 µM), without a hit: at the highest dose activity, negative = IMPase inhibition, actives largely listed as inhibitors | 210,000 compounds, 0.35% hits; active = well fitted curve in the direction sought with a large enough effect; inconclusive = small, poorly fitted or top-dose-only effect, or another doubt; inactive = no such curve, though single readings can be large; an effect the other way counts as inactive or inconclusive;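 note: IP1 builds up when IMPase is blocked and the TR-FRET signal falls; potency is the fitted concentration of half-maximal effect; plate controls were basal vehicle for no effect and high inhibitor control for full effect; nearly all actives have a fitted effect of over 50% in size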
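IP1 accumulation measured by competitive TR-FRET in lysed CHO-M1 cells after 30 min compound exposure at 37C, with a small lithium addition to potentiate weak responses. Hill-equation AC50 from ratio and donor-channel data.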
HPGD block – qHTS Assay for Inhibitors of HPGD (15-Hydroxyprostaglandin Dehydrogenase); purified HPGD, NADH fluorescence kinetic, PGE2 substrate; Potency, µM, without a hit: top-dose activity change, negative = inhibition, actives largely listed as inhibitors; 150,000 compounds, 4.3% hits; AID 894, 2007; note: potency is the fitted concentration of half-maximal effect
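20 nM HPGD preincubated 15 min at room temperature with compound in 50 mM Tris-HCl pH 8, 0.01% Tween 20. Started with 1 mM NAD+ and 30 uM prostaglandin E2; NADH fluorescence (360/450 nm) read 5 times over 30-s intervals, last minus first.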
An asterisk follows results filed as active; ? = inconclusive; · = no result shown; [ ] = another dose, or the depositor's remark. A selection: hits, their analogues and other compounds. The true share with any hit is near 11%. Unless noted, calls come from the whole dose curve; as a rule, active = well fitted inhibition curve with a large enough effect (not every such curve was filed as active); inconclusive = small, poorly fitted or top-dose-only effect, or another doubt; inactive = no such curve, though single readings can be large or run the other way. Unless noted, % is set by controls: 0 for no effect and ±100 for the full control effect.

SMILES	IMPase cell inh	PNC inhibitor	ALDH1A1 inh	ALOX12 inhib	IMPase Li inh	HPGD block
CCC(Sc1ccc2nnc(-c3ccc(OC)c(OC)c3)n2n1)C(=O)O (stereo unspecified)	-15	37	?	-2%	-27%[38.3 µM]	14µM*
COc1ccccc1/C=C/C=C1\Oc2c(ccc(O)c2CN2CCN(CCO)CC2)C1=O	·	-28	?	-1%	0%	16µM*
Cc1ccc(-n2c(O)c(C=NC3CCS(=O)(=O)C3)c3ccccc3c2=O)cc1C (stereo unspecified)	5	-16	?	-2%	13%[38.3 µM]	-19%
COc1ccc(C(=O)N2CCC3(CCCN(C(=O)Nc4cccc(F)c4)C3)CC2)cc1	·	·	3%	-6%	8%	-7%
COc1ccc(S(=O)(=O)N(CC(=O)Nc2ccc3c(c2)OCO3)c2ccc(C)cc2)cc1	0	·	·	·	·	·
Nc1nonc1-n1nnc(C(=O)c2ccccc2)c1-c1ccccc1	7	?	2.8µM*	-12%	36%[38.3 µM]	-12%
Cc1ccccc1NN=Nc1nc2c([nH]1)c(=O)n(C)c(=O)n2C	·	0	?	-1%	-2%	?
Cc1ccccc1C(=O)N1CCN(c2ccc([N+](=O)[O-])c(NCc3cccnc3)c2)CC1	7	43	16µM*	-7%	9%	-13%
Cc1cc(=O)[nH]c(SCC(=O)C23CC4CC(CC(C4)C2)C3)c1C#N	-1	29	3.2µM*	3%	18%[38.3 µM]	-18%
CC(/C=C/c1ccco1)=N\NC(=O)c1cccnc1	-2	-24	7.9µM*	-16%	1%[38.3 µM]	-28%
Cc1cc2cc(CN(Cc3nnnn3C3CCCCC3)CC3CCCO3)c(=O)[nH]c2cc1C (stereo unspecified)	5	29	?	?	3%[38.3 µM]	-7%
COc1ccc(C(C)=O)cc1COC(=O)c1ccc(OCc2c(C)noc2C)cc1	11	45	7.9µM*	-7%	?	-12%
Cc1ccc(-n2c(N)c(C(=O)Nc3ccccc3F)sc2=S)cc1C	·	·	10µM*	·	8%	·
O=C(c1ccncc1)N1CCC2(CCCN(Cc3nccs3)C2)CC1	·	·	8%	1%	24%	-4%
CCCC(C(=O)O)N1C(=O)/C(=C2\C(=O)N(C)c3ccccc32)SC1=S (stereo unspecified)	3	7	-12%	-28%	5%[38.3 µM]	25µM*
CCOC(=O)CSc1nc2c(sc3ccc([N+](=O)[O-])cc32)c(=O)n1Cc1ccco1	·	-87*	?	0%	20%	-16%
CN(C)S(=O)(=O)Nc1ccc(Oc2ccccc2)cc1	1	14	0%	-6%	0%[38.3 µM]	13µM*
Cc1ccc2nc(-c3ccc(NC(=O)COc4ccc(Cl)c(C)c4)cc3)sc2c1	-6	·	·	·	·	·
Cc1onc(-c2ccccc2Cl)c1C(=O)Nc1ccc(CN2CCCC2)cc1	-1	?	-3%	0%	8%[38.3 µM]	-5%
Cc1ccc(C)c(-n2nnnc2Sc2nnnn2-c2ccccc2)c1	5	0	22µM*	-2%	0%[38.3 µM]	-7%
COCCCNC(=O)c1ccc(N2CCCC2)c(NS(=O)(=O)c2ccc(C)cc2)c1	10	7	14µM*	-6%	-2%[38.3 µM]	-25%
O=C(O)c1ccccc1-c1oc2cc(O)ccc2c(=O)c1Oc1ccccc1	·	·	20µM*	·	-23%	?
COc1cc(/C=N/n2c(-c3ccccc3)n[nH]c2=S)ccc1O	·	·	25µM*	·	·	·
CCOc1ccc(OCC)c(NC(=O)C(NS(=O)(=O)c2ccc(Br)s2)c2ccccc2)c1 (stereo unspecified)	-5	·	·	·	·	·
Cc1cc(C)c2c(N)c3cccc(C)c3nc2n1	·	-92*	?	0%	14%	?
SMILES	IMPase cell inh	PNC inhibitor	ALDH1A1 inh	ALOX12 inhib	IMPase Li inh	HPGD block
CCOC(=O)C(=O)Nc1nnc(CCc2ccccc2)s1	1	-100*	-3%	-1%	-10%	-8%
C=CCn1c(=O)/c(=C2/Sc3ccccc3N2CC)s/c1=C1/C(=O)NN=C1C	·	·	20µM*	·	4%	·
COc1cccc(-c2ccc(SCC(=O)N3CCc4ccccc43)nn2)c1	-4	1	20µM*	-2%	4%	-22%
CCN1C(=O)/C(=C\N(C)C)NC1=S	·	10	18%	0%	1%	-9%
CCN[C@@H]1C[C@H](C)S(=O)(=O)c2sc(S(N)(=O)=O)cc21	-5[20.6 µM]	·	13%[20.9 µM]	-1%[25.6 µM]	1%	-3%
COc1ccc(CNc2nc(-c3ccc4c(c3)OCO4)nc3ccccc23)c(OC)c1	·	·	3%	·	13%	·
Cc1ccc(NC2=C(N3CCCCC3)C(=O)c3ccccc3C2=O)cc1	7	13	7%	-13%	·	·
Cc1ccc(C)n1CCN1CCN(CC(=O)Nc2cc(C(F)(F)F)ccc2Cl)CC1	-2	30	28µM*	-2%	2%[38.3 µM]	-13%
CN(C)S(=O)(=O)c1cccc(C(=O)OCC(=O)Nc2sccc2C#N)c1	1	1	?	5%	26%[38.3 µM]	-10%
COc1cc(S(=O)(=O)NCC2CCCO2)ccc1Br (stereo unspecified)	5	-112*	-6%	8%	25%[38.3 µM]	-12%
S=c1nccc(-c2ccc(Cl)cc2)[nH]1	·	·	-6%	·	·	·
Cc1ccc(S(=O)(=O)NC(=O)Nn2c(C)nnc2C)cc1	3	-80*	16%	1%	20%[38.3 µM]	-8%
CN1CCN(c2ncc3nc(-c4cccc(C#N)c4)c(=O)n(CCC#N)c3n2)CC1	·	·	?	·	-6%	·
CCN(CC)C(=O)c1c(NC(=O)c2ccccc2F)sc2c1CCC(C(C)(C)C)C2 (stereo unspecified)	2	·	·	·	·	·
Cc1ccc(Cl)cc1N1CCN(C(c2ccc(F)cc2)c2nnc(-c3ccccc3)o2)CC1 (stereo unspecified)	3	·	·	·	·	·
COc1ccccc1CNC(=O)CSc1ccccc1	·	·	-1%	·	0%	·
O=S(=O)(Nc1cccc(S(=O)(=O)N2CCOCC2)c1)c1ccc(Cl)s1	·	·	-8%	·	-2%	·
Cn1c(=O)c2c(nc(N3CCOCC3)n2Cc2ccc(Br)cc2)n(C)c1=O	-3	·	·	·	·	·
Cc1ccc(N(Cc2ccco2)C(=O)c2cccc(S(=O)(=O)N(C)C)c2)cc1	13	32	25µM*	-2%	37%[38.3 µM]	3%
O=C(CCC1CCCCC1)Nc1c2c(nn1-c1ccc(F)cc1)CS(=O)(=O)C2	-1	-12	10µM*	-1%	-4%[38.3 µM]	-7%
Cc1ccc(NC(=O)CSc2nc(-c3ccco3)cc(C(F)(F)F)n2)cc1	-5	·	·	·	·	·
